Shown is part of a subset that was picked to be rich in hits.
Pf Dd2 growth = qHTS Primary assay for Inhibitors of Plasmodium falciparum Dd2 growth in vitro. P. falciparum Dd2 growth, SYBR Green, 72 h. Potency, µM (top dose mostly 28.9 µM), for the others: at the top dose activity, negative = inhibition, most hits filed as inhibitors. hit rate 4.3% among 120,000; active = well fitted inhibition curve with a large enough effect;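 also: plate controls were DMSO vehicle for no effect and reference drug for full effect; nearly all actives have a fitted effect of over 65% in size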
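Readout: SYBR Green fluorescence, 485 nm excitation, 535 nm emission, after ~16 h lysis at 37C. Before that, Dd2-infected red cells (2.5% hematocrit) grew 72 h with compound, 29 uM top final concentration.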
Numbers without * were called inactive; i = inactive; [ ] = dose if it differs, or a comment. Potency is read from the fitted curve at half-maximal effect.

SMILES	Pf Dd2 growth
CCC(CC)C(=O)NC[C@H]1C[C@@H]2CCN1C[C@@H]2c1cc(-c2ccco2)nc(C)n1	-29.8%[44.1 µM]
CCN1CCC(N2CCCC(N3CCN(c4ccccc4OC)CC3)C2)CC1 (stereo not given)	i
COCc1cc(N2CCc3onc(-c4cccc5ccccc45)c3C2)ncn1	14.1µM*
CCc1ccccc1NC(=O)N1CCc2c([nH]c3ccccc23)C1c1ccc(C)cc1 (stereo not given)	-20.3%
CCc1ccc(CNC(=O)C2CCN(C(=O)c3nnn4c3COC(c3ccc(C)cc3)C4)CC2)cc1 (stereo not given)	i
O=C1c2cnc(-c3ccc(F)cc3)nc2OCCN1Cc1ccc(F)cc1F	i
CS(=O)(=O)N1C[C@@H](Oc2ccccc2)C[C@H]1C(=O)N1CCOCC1	5.5%
CN1CCC(Oc2ccc(C(=O)N3CCOCC3)cn2)CC1	6.9%
CC(C)CN[C@@H]1C[C@H](Cn2cc(C3CC3)nn2)[C@@H](O)[C@H]1O	1.1%[44.1 µM]
N#Cc1cc2c(nc1SCC(=O)Nc1ccc(Cl)c(C(F)(F)F)c1)C1CCN2CC1	5.01µM*
O=C(CC1CCCC1)N1[C@H]2CC[C@@H]1c1cnc(-c3ccccc3)nc1C2	12.6µM*
Cc1ccc(NC(=O)CN2CCSc3ccc(S(=O)(=O)N4CCCC4)cc32)cc1	7.94µM*
CCOc1cccc(CC(=O)NCc2ccc3c(c2)CCN3C(=O)c2cccc(C)c2)c1OCC	-14.1%
Cc1cccc(-c2cc(-c3ccccc3)nc(SCC(=O)Nc3ccccc3)c2C#N)c1	13.3%
Cc1ccccc1Cn1c(SCc2ccc(C(=O)NC3CCCC3)cc2)nc2ccncc21	-10.4%
Cc1ccc(C(=O)N2CCN(C(=O)N3CC4CC(C3)[C@H]3CCCC(=O)N3C4)CC2)cn1 (stereo not given in full)	-9.7%
Cn1ncc(N2CCC(C(=O)Nc3ccccc3)C2)cc1=O (stereo not given)	18.5%
Cc1cccc2ncc(C(=O)NCc3cc4n(n3)CCCNC4)c(=O)n12	3.0%
COc1ccccc1N1CCC(N2CCN(CCCc3ccccc3)C(CCO)C2)CC1 (stereo not given)	10µM*
CCNC(=O)c1ccc(-c2cc(NC3CCCC3)nc3[nH]ccc23)nc1	10µM*
Cc1nc2c(c(C)nn2-c2ccccc2)c(C)c1CCC(=O)NCc1ccccc1	-27.3%
Cc1cc(-c2cc3c(cn2)CN(Cc2cccc(F)c2)CCN3)ccn1	i
CC(C)CC(=O)NC1CCN(c2cnn(CC3CC3)c(=O)c2)CC1	-13.5%
COc1ccc(-c2cc([C@H]3CN4CC[C@H]3C[C@@H]4CNC(=O)c3ccc(C)cc3)n(C)n2)cc1OC	-8.8%
O=C(CCCc1c[nH]c2ccccc12)NC1CCc2n[nH]c(=O)n2CC1 (stereo not given)	0.6%
SMILES	Pf Dd2 growth
CCOc1cccc(CC(=O)N2CCc3c([nH]c4ccccc34)C2c2ccc(Cl)cc2)c1OCC (stereo not given)	5.01µM*
COc1ccc(C(=O)N2CCCCCCN(C)C(=O)[C@@H]3CCC[C@@H]32)c(OC)c1	0.3%
CN(CCCc1cnn(C)c1)C(=O)C1CNCCO1 (stereo not given)	19.3%
Cc1ccc(Cl)cc1N1CCN(C(=O)c2cc3ccc4cccnc4c3[nH]2)CC1	-2.1%
CN(Cc1ccc(N2CCNC2=O)cc1)CC1CCCN(CCc2ccc(F)cc2)C1 (stereo not given)	12.6µM*
COc1ncccc1C(=O)N1CCCC(c2[nH]ncc2Cc2ccccc2)C1 (stereo not given)	-13.4%
O=C(Cc1c[nH]c2ncc(-c3ccncc3)cc12)NCc1cccnc1	5.01µM*
COc1ccc(OC)c(S(=O)(=O)NC[C@H]2C[C@@H]3CCN2C[C@@H]3c2cc(-c3ccco3)nc(C)n2)c1	i
CN(C)C(=O)C1CN(C(=O)C2CCCCC2)CC12CCOCC2 (stereo not given)	4.8%
COc1cccc(/C=C/c2onc(C)c2S(=O)(=O)N2CCC(C(=O)N3CCC(C)CC3)CC2)c1	-9.5%
Cn1cc(CN2CCc3c([nH]n(CCO)c3=O)C2)c(-c2ccccc2)n1	-9.0%
COCCNC(=O)c1nc(-c2ccc(OC)cc2)c2ccccn12	5.9%
CC(=O)N1CCC(n2nccc2NC(=O)Nc2ccccc2C)CC1	-5.1%
O=C(CCC1CCCN(S(=O)(=O)c2ccccc2)C1)N1CCCCC1 (stereo not given)	i
O=C1C(c2ccc(C(F)(F)F)cc2)=C(Nc2ccc(Cl)cc2)c2ccccc21	0.891µM*
CCc1nc2c(=O)n(CC(=O)NCCN3CCOCC3)nc(C)c2s1	i
CCOC(=O)C1(Cc2ccccc2F)CCCN(C(=O)c2cccc(-n3cccn3)c2)C1 (stereo not given)	i
COCC(=O)N1CCc2nc(-c3ccc(Cl)cc3)nc(-c3ccccc3)c2C1	1.5%
COc1ccc(-c2cnc3[nH]cc(CC(=O)Nc4ccc(C(F)(F)F)cc4)c3c2)cc1	i
COc1ccc(C2Cn3nnc(-c4nc(-c5ccc(F)cc5)no4)c3CO2)cc1 (stereo not given)	i
Cc1cnc(CCNC(=O)Nc2ccc3c(c2)OCCO3)n1C1CC1	-16.5%
COCCc1nncn1C1CCN(C(=O)c2cccc(Br)c2)CC1	-16.9%
O=C(N[C@H](Cc1ccncc1)C1CC(O)C1)c1cccn1C1CC1 (stereo not given in full)	2.0%
COc1ccc(CNc2nc(SCc3ccccc3Cl)nc3ccccc23)cc1	i
Cn1nc(-c2ccc3ccccc3c2)cc1[C@H]1CN2CC[C@H]1C[C@@H]2CNC(=O)Nc1ccccc1	i
SMILES	Pf Dd2 growth
Cc1ccc2nc(-c3cc(NC(=O)c4ccc5c(c4)OCCO5)ccc3Cl)oc2c1	13.0%
O=c1[nH]c(N2CCOCC2)nc2c1CCN(Cc1cccnc1)CC2	45.6%[5.79 µM]
Cc1ccc2c(CN3CCN(c4ccc(Cl)cc4)CC3)cc(=O)oc2c1	-9.4%
COc1ccc2[nH]c3c(c2c1)CCN(C)C31CCN(C(=O)C2CCCC2)CC1	i
CCOc1ccc(-c2cccc3c2CCNC3)cc1C(N)=O	-4.0%
COc1ccc(-c2cc([C@H]3CN4CC[C@H]3C[C@@H]4COC(=O)NC3CCCCC3)nc(C)n2)cc1	i
COc1ccc(-c2ccc3nnc(CNC(=O)C(C)Oc4cccc(Cl)c4)n3n2)cc1 (stereo not given)	-24.9%
COc1cccc(CN2C(=O)OC3(CCN(C(=O)c4ccn(C)n4)CC3)C2(C)c2cccnc2)c1 (stereo not given)	i
CCn1ccnc1CN1CCc2[nH]cnc2C1c1ccc(OC)c(F)c1F (stereo not given)	-24.6%
COc1ccc(C2Cn3cnc(-c4nc(-c5ccc(SC)cc5)no4)c3CO2)cc1 (stereo not given)	i
CCOc1ccccc1CN1CCc2nc(N3CCOCC3)[nH]c(=O)c2CC1	24.6%[5.79 µM]
O=C(CC1CCN(C(=O)Nc2ccccc2)C1)NC1CC1 (stereo not given)	2.5%
Cc1ccc(CNC(=O)N2CCCC(c3nc(C(C)C)no3)CCNC(=O)CC2)cc1 (stereo not given)	17.8%
COc1ccc2[nH]cc(CCNC(=O)Nc3ccc(F)cc3)c2c1	19.4%
CCOC(=O)C1CCN(C(=O)Cc2ccc(N(Cc3ccccc3)C(=O)c3ccco3)cc2)CC1	1.41µM*
CN1[C@@H](CCC(=O)NCc2cccs2)CNC(=O)[C@@H]2[C@H]1CCN2CC1CC1	-4.1%[44.1 µM]
O=C(CC1CCN(C(=O)Nc2ccccc2F)C1)NCc1ccccc1 (stereo not given)	64.8%

Screening data: PubChem, National Center for Advancing Translational Sciences (NCATS)
